Laboratory results: the supplement of paper PMC4466140

target: AgAbp1; experiment: SPOT peptide array binding signal intensity (averaged, normalized) (arbitrary units (background-subtracted, floor 0; scale differs between SH3 domains)); higher = stronger binding of the SH3 domain to the peptide
Method in brief: (§1)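 The binding signal is the normalized, background-subtracted spot intensity averaged over replicates; its arbitrary units differ between domains. It was obtained by incubating 10 μg/ml GST-fused SH3 domains from four yeast species overnight at 4°C in TBS-based blocking buffer on cellulose membranes with synthetic 15-mer peptides, cysteines replaced by serines, then detecting with anti-GST antibody, HRP anti-mouse secondary and luminol.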

Binder	SPOT peptide array binding signal intensity
SSTPTTPERPKRKSG	128

target: AgBbc1; experiment: as above
Method in brief: as §1

Binder	SPOT peptide array binding signal intensity
SSTPTTPERPKRKSG	2110

target: AgBem1-D1; experiment: as above
Method in brief: as §1

Binder	SPOT peptide array binding signal intensity
SSTPTTPERPKRKSG	≤ 0

target: AgBzz1-D1; experiment: as above
Method in brief: as §1

Binder	SPOT peptide array binding signal intensity
SSTPTTPERPKRKSG	36.5

target: AgBzz1-D2; experiment: as above
Method in brief: as §1

Binder	SPOT peptide array binding signal intensity
SSTPTTPERPKRKSG	21

target: AgCyk3; experiment: as above
Method in brief: as §1

Binder	SPOT peptide array binding signal intensity
SSTPTTPERPKRKSG	2

target: AgFus1; experiment: as above
Method in brief: as §1

Binder	SPOT peptide array binding signal intensity
SSTPTTPERPKRKSG	≤ 0

target: AgHof1; experiment: as above
Method in brief: as §1

Binder	SPOT peptide array binding signal intensity
SSTPTTPERPKRKSG	≤ 0

target: AgHse1; experiment: as above
Method in brief: as §1

Binder	SPOT peptide array binding signal intensity
SSTPTTPERPKRKSG	≤ 0

target: AgLsb1; experiment: as above
Method in brief: as §1

Binder	SPOT peptide array binding signal intensity
SSTPTTPERPKRKSG	1

target: AgLsb4; experiment: as above
Method in brief: as §1

Binder	SPOT peptide array binding signal intensity
SSTPTTPERPKRKSG	602

target: AgMyo5; experiment: as above
Method in brief: as §1

Binder	SPOT peptide array binding signal intensity
SSTPTTPERPKRKSG	≤ 0

target: AgNbp2; experiment: as above
Method in brief: as §1

Binder	SPOT peptide array binding signal intensity
SSTPTTPERPKRKSG	≤ 0

target: AgRvs167; experiment: as above
Method in brief: as §1

Binder	SPOT peptide array binding signal intensity
SSTPTTPERPKRKSG	18.3

target: AgSho1; experiment: as above
Method in brief: as §1

Binder	SPOT peptide array binding signal intensity
SSTPTTPERPKRKSG	≤ 0

target: AgSla1-D1-D2; experiment: as above
Method in brief: as §1

Binder	SPOT peptide array binding signal intensity
SSTPTTPERPKRKSG	≤ 0

target: AgSla1-D3; experiment: as above
Method in brief: as §1

Binder	SPOT peptide array binding signal intensity
SSTPTTPERPKRKSG	1.25

target: CaAbp1-D1; experiment: as above
Method in brief: as §1

Binder	SPOT peptide array binding signal intensity
SSTPTTPERPKRKSG	514

target: CaAbp1-D2; experiment: as above
Method in brief: as §1

Binder	SPOT peptide array binding signal intensity
SSTPTTPERPKRKSG	1000

target: CaBbc1; experiment: as above
Method in brief: as §1

Binder	SPOT peptide array binding signal intensity
SSTPTTPERPKRKSG	2820

target: CaBem1-D1; experiment: as above
Method in brief: as §1

Binder	SPOT peptide array binding signal intensity
SSTPTTPERPKRKSG	8

target: CaBzz1-D1; experiment: as above
Method in brief: as §1

Binder	SPOT peptide array binding signal intensity
SSTPTTPERPKRKSG	63.5

target: CaBzz1-D2; experiment: as above
Method in brief: as §1

Binder	SPOT peptide array binding signal intensity
SSTPTTPERPKRKSG	36.2

target: CaCyk3; experiment: as above
Method in brief: as §1

Binder	SPOT peptide array binding signal intensity
SSTPTTPERPKRKSG	166

target: CaFus1; experiment: as above
Method in brief: as §1

Binder	SPOT peptide array binding signal intensity
SSTPTTPERPKRKSG	48.5

target: CaHof1; experiment: as above
Method in brief: as §1

Binder	SPOT peptide array binding signal intensity
SSTPTTPERPKRKSG	0.5

target: CaHse1; experiment: as above
Method in brief: as §1

Binder	SPOT peptide array binding signal intensity
SSTPTTPERPKRKSG	≤ 0

target: CaLsb1; experiment: as above
Method in brief: as §1

Binder	SPOT peptide array binding signal intensity
SSTPTTPERPKRKSG	≤ 0

target: CaLsb4; experiment: as above
Method in brief: as §1

Binder	SPOT peptide array binding signal intensity
SSTPTTPERPKRKSG	7900

target: CaMyo5; experiment: as above
Method in brief: as §1

Binder	SPOT peptide array binding signal intensity
SSTPTTPERPKRKSG	0.25

target: CaNbp2; experiment: as above
Method in brief: as §1

Binder	SPOT peptide array binding signal intensity
SSTPTTPERPKRKSG	28.5

target: CaRvs167; experiment: as above
Method in brief: as §1

Binder	SPOT peptide array binding signal intensity
SSTPTTPERPKRKSG	110

target: CaRvs167-3; experiment: as above
Method in brief: as §1

Binder	SPOT peptide array binding signal intensity
SSTPTTPERPKRKSG	≤ 0

target: CaSho1; experiment: as above
Method in brief: as §1

Binder	SPOT peptide array binding signal intensity
SSTPTTPERPKRKSG	9.5

target: CaSla1-D1-D2; experiment: as above
Method in brief: as §1

Binder	SPOT peptide array binding signal intensity
SSTPTTPERPKRKSG	480

target: CaSla1-D3; experiment: as above
Method in brief: as §1

Binder	SPOT peptide array binding signal intensity
SSTPTTPERPKRKSG	≤ 0

target: ScAbp1; experiment: as above
Method in brief: as §1

Binder	SPOT peptide array binding signal intensity
SSTPTTPERPKRKSG	66

target: ScBbc1; experiment: as above
Method in brief: as §1

Binder	SPOT peptide array binding signal intensity
SSTPTTPERPKRKSG	2030

target: ScBem1-D1; experiment: as above
Method in brief: as §1

Binder	SPOT peptide array binding signal intensity
SSTPTTPERPKRKSG	3

target: ScBzz1-D1; experiment: as above
Method in brief: as §1

Binder	SPOT peptide array binding signal intensity
SSTPTTPERPKRKSG	15

target: ScBzz1-D2; experiment: as above
Method in brief: as §1

Binder	SPOT peptide array binding signal intensity
SSTPTTPERPKRKSG	7.5

target: ScCyk3; experiment: as above
Method in brief: as §1

Binder	SPOT peptide array binding signal intensity
SSTPTTPERPKRKSG	≤ 0

target: ScFus1; experiment: as above
Method in brief: as §1

Binder	SPOT peptide array binding signal intensity
SSTPTTPERPKRKSG	≤ 0

target: ScHof1; experiment: as above
Method in brief: as §1

Binder	SPOT peptide array binding signal intensity
SSTPTTPERPKRKSG	≤ 0

target: ScHse1; experiment: as above
Method in brief: as §1

Binder	SPOT peptide array binding signal intensity
SSTPTTPERPKRKSG	33.5

target: ScLsb1; experiment: as above
Method in brief: as §1

Binder	SPOT peptide array binding signal intensity
SSTPTTPERPKRKSG	260

target: ScLsb2; experiment: as above
Method in brief: as §1

Binder	SPOT peptide array binding signal intensity
SSTPTTPERPKRKSG	1

target: ScLsb3; experiment: as above
Method in brief: as §1

Binder	SPOT peptide array binding signal intensity
SSTPTTPERPKRKSG	5780

target: ScLsb4; experiment: as above
Method in brief: as §1

Binder	SPOT peptide array binding signal intensity
SSTPTTPERPKRKSG	836

target: ScMyo3; experiment: as above
Method in brief: as §1

Binder	SPOT peptide array binding signal intensity
SSTPTTPERPKRKSG	≤ 0

target: ScMyo5; experiment: as above
Method in brief: as §1

Binder	SPOT peptide array binding signal intensity
SSTPTTPERPKRKSG	≤ 0

target: ScNbp2; experiment: as above
Method in brief: as §1

Binder	SPOT peptide array binding signal intensity
SSTPTTPERPKRKSG	≤ 0

target: ScPex13; experiment: as above
Method in brief: as §1

Binder	SPOT peptide array binding signal intensity
SSTPTTPERPKRKSG	78.2

target: ScRvs167; experiment: as above
Method in brief: as §1

Binder	SPOT peptide array binding signal intensity
SSTPTTPERPKRKSG	902

target: ScSho1; experiment: as above
Method in brief: as §1

Binder	SPOT peptide array binding signal intensity
SSTPTTPERPKRKSG	≤ 0

target: ScSla1-D1-D2; experiment: as above
Method in brief: as §1

Binder	SPOT peptide array binding signal intensity
SSTPTTPERPKRKSG	290

target: ScSla1-D3; experiment: as above
Method in brief: as §1

Binder	SPOT peptide array binding signal intensity
SSTPTTPERPKRKSG	15

target: SpAbp1-D1; experiment: as above
Method in brief: as §1

Binder	SPOT peptide array binding signal intensity
SSTPTTPERPKRKSG	85

target: SpBbc1; experiment: as above
Method in brief: as §1

Binder	SPOT peptide array binding signal intensity
SSTPTTPERPKRKSG	22.2

target: SpBzz1-D1; experiment: as above
Method in brief: as §1

Binder	SPOT peptide array binding signal intensity
SSTPTTPERPKRKSG	64

target: SpBzz1-D2; experiment: as above
Method in brief: as §1

Binder	SPOT peptide array binding signal intensity
SSTPTTPERPKRKSG	≤ 0

target: SpCyk3; experiment: as above
Method in brief: as §1

Binder	SPOT peptide array binding signal intensity
SSTPTTPERPKRKSG	≤ 0

target: SpHof1; experiment: as above
Method in brief: as §1

Binder	SPOT peptide array binding signal intensity
SSTPTTPERPKRKSG	2.5

target: SpHof1-2; experiment: as above
Method in brief: as §1

Binder	SPOT peptide array binding signal intensity
SSTPTTPERPKRKSG	2

target: SpHof1-3; experiment: as above
Method in brief: as §1

Binder	SPOT peptide array binding signal intensity
SSTPTTPERPKRKSG	177

target: SpHse1; experiment: as above
Method in brief: as §1

Binder	SPOT peptide array binding signal intensity
SSTPTTPERPKRKSG	11

target: SpLsb1; experiment: as above
Method in brief: as §1

Binder	SPOT peptide array binding signal intensity
SSTPTTPERPKRKSG	1030

target: SpLsb4; experiment: as above
Method in brief: as §1

Binder	SPOT peptide array binding signal intensity
SSTPTTPERPKRKSG	8450

target: SpMyo1; experiment: as above
Method in brief: as §1

Binder	SPOT peptide array binding signal intensity
SSTPTTPERPKRKSG	≤ 0

target: SpNbp2; experiment: as above
Method in brief: as §1

Binder	SPOT peptide array binding signal intensity
SSTPTTPERPKRKSG	≤ 0

target: SpPex13; experiment: as above
Method in brief: as §1

Binder	SPOT peptide array binding signal intensity
SSTPTTPERPKRKSG	≤ 0

target: SpRvs167; experiment: as above
Method in brief: as §1

Binder	SPOT peptide array binding signal intensity
SSTPTTPERPKRKSG	450

target: SpSla1-D1-D2; experiment: as above
Method in brief: as §1

Binder	SPOT peptide array binding signal intensity
SSTPTTPERPKRKSG	8

target: SpSla1-D3; experiment: as above
Method in brief: as §1

Binder	SPOT peptide array binding signal intensity
SSTPTTPERPKRKSG	≤ 0
